Among the test systems are HCT-15 colon; HT29 colon; SNB-75 CNS; SNB-19 CNS; SK-MEL-5 melanoma; UACC-62 melanoma; LOX IMVI melanoma; SK-MEL-28 melanoma; PC-3 prostate; U251 CNS.
What all share (assay): NCI-60 one-dose screen, 48 h (100 = growth as untreated, 0 = no growth, -100 = all killed)
What all share (conditions): 10 µM unless noted

Structures are written as SMILES. This is part of a sample that, as a whole, favours compounds with a hit. Of some 83,000 tested, about 20% had one in any assay.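 Cells were grown in 96-well plates and exposed to the test compound at a single concentration for 48 hours; results are reported as percent growth, with values below 10 considered active.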 Values without a mark were called inactive. Active and inactive are the calls of the source.

Consider `O=C1C=CC(=O)c2c1nc1n2CCCC1`, for which the growth in the assay on HCT-15 colon was 103%; in the assay with HT29 colon, 35.5%; in the assay with SNB-75 CNS, 131%; in the assay with SNB-19 CNS it was 63.9%; with SK-MEL-5 melanoma, 22%; with UACC-62 melanoma, 71.4%. Besides, the growth in the assay on LOX IMVI melanoma was 48.8%; in the assay on SK-MEL-28 melanoma, 68.3%.
Consider `COc1cccc(/C=C2/C(=O)N(Cc3ccco3)SC2=S)c1OC`, for which the growth in the assay with HCT-15 colon was 97.2%; in the assay on HT29 colon, 90.1%; in the assay on SNB-75 CNS, 71.8%; in the assay with SNB-19 CNS, 107%; with SK-MEL-5 melanoma, 97.5%; with UACC-62 melanoma, 93.8%. Also, the growth in the assay on SK-MEL-28 melanoma was 101%.
`Nc1ccc(Nc2nccc(-c3ccc4ccccc4c3)n2)cc1`: the growth with HCT-15 colon is 25%; with HT29 colon, 14.3%; in the assay with SNB-75 CNS, 39%; in the assay with SNB-19 CNS it was 62.9%; in the assay on PC-3 prostate, 58.7%; in the assay with SK-MEL-5 melanoma it was 47.3%. Also, the growth in the assay on UACC-62 melanoma was 32.2%; in the assay with SK-MEL-28 melanoma it was 57.2%.
As for `O=c1cc(-c2ccccc2)[nH]c2ccccc12`, the growth with HCT-15 colon is 17.5%; in the assay with HT29 colon it was 15.3%; with SNB-75 CNS it was 30%; with U251 CNS it was 27.2%; with PC-3 prostate, 27.1%; in the assay on SK-MEL-5 melanoma it was 29.4%. Besides, the growth in the assay with UACC-62 melanoma was 64.5%; in the assay on LOX IMVI melanoma it was 57.7%; with SK-MEL-28 melanoma, 62.4%.
As for `CCCCOc1ccc(NC(=O)n2nc(NC(C)=O)c3cc(NC(C)=O)ccc32)cc1`, the growth is 88.9% in the assay on HCT-15 colon; 85.5% in the assay with HT29 colon; 114% in the assay with SNB-75 CNS; 96.2% with U251 CNS; 76.6% with PC-3 prostate; 101% with SK-MEL-5 melanoma. The growth in the assay with UACC-62 melanoma was 91.8%; in the assay on LOX IMVI melanoma, 98.5%; in the assay with SK-MEL-28 melanoma it was 126%.
For the compound `CNC(=S)N/N=C/CSC/C=N/NC(=S)NC`, the growth was 87.8% in the assay with HCT-15 colon; 24.4% in the assay with HT29 colon; 88.1% with SNB-75 CNS; 101% with SNB-19 CNS; 57% in the assay with PC-3 prostate; 81.1% with SK-MEL-5 melanoma. Also, the growth in the assay on UACC-62 melanoma was 89.2%; in the assay with SK-MEL-28 melanoma, 99.3%.
As to `CCC(=O)OCc1cccc(OC)c1`, the growth in the assay on HCT-15 colon was 92.2%; with HT29 colon, 90%; in the assay on SNB-75 CNS it was 59.7%; in the assay on U251 CNS, 93.2%; in the assay on PC-3 prostate, 86.5%; with SK-MEL-5 melanoma, 104%. In addition, the growth was 95.8% in the assay on UACC-62 melanoma, 92.1% in the assay on LOX IMVI melanoma and 107% in the assay with SK-MEL-28 melanoma.
Take `COc1ccc2[nH]c(=O)c(/C=C/C(=O)c3ccc(Nc4nccc(-c5ccc6ccccc6c5)n4)cc3)cc2c1`: the growth was 110% with HCT-15 colon; 102% with HT29 colon; 95.7% in the assay with SNB-75 CNS; 91.9% in the assay with SNB-19 CNS; 98.2% with PC-3 prostate; 101% in the assay on SK-MEL-5 melanoma. In addition, the values for the growth in the assay with UACC-62 melanoma and in the assay with SK-MEL-28 melanoma were 88.7% and 108%, respectively.
Consider `CCOC(=O)C(C#N)C1CCCCC1` (configuration not stated), for which the growth in the assay with HCT-15 colon was 95.9%; with HT29 colon, 108%; in the assay with SNB-75 CNS, 97.9%; in the assay with U251 CNS it was 93.8%; in the assay with PC-3 prostate it was 80.7%; in the assay with SK-MEL-5 melanoma, 103%. The growth was 75.6% with UACC-62 melanoma, 92.4% in the assay on LOX IMVI melanoma and 108% in the assay on SK-MEL-28 melanoma.
As to `CCCCCCCCCCCCN1CCCC(C)C1` (configuration not stated), the growth was 61.8% with HCT-15 colon; 24% in the assay on HT29 colon; 73.4% with SNB-75 CNS; 101% in the assay on SNB-19 CNS; 67.4% in the assay on PC-3 prostate; 68.4% in the assay on SK-MEL-5 melanoma. For the same compound, the growth is 108% in the assay with UACC-62 melanoma and 90% in the assay on SK-MEL-28 melanoma.
For `O=C1C2CC=CCC2C(=O)N1CNc1ccc(Cl)cc1` (configuration not stated), the growth with HCT-15 colon is 89.6%; with HT29 colon it was 96.3%; in the assay on SNB-75 CNS, 78.2%; in the assay on U251 CNS, 94.1%; with PC-3 prostate, 76.9%; with SK-MEL-5 melanoma, 95%. Besides, the growth is 62.7% in the assay with UACC-62 melanoma, 77% in the assay on LOX IMVI melanoma and 109% in the assay with SK-MEL-28 melanoma.
`O=C(Nc1ccc(CN2CCOCC2)cc1)c1[nH]ncc1Nc1ncnc2sccc12`: the growth is 5.47% (active) in the assay with HCT-15 colon; 9.37% (active) in the assay with HT29 colon; -24.7% (active) in the assay on SNB-75 CNS; 13.8% in the assay on U251 CNS; 11% in the assay on PC-3 prostate; -16.5% (active) in the assay on SK-MEL-5 melanoma. Further, the growth in the assay with UACC-62 melanoma is 10.1%; in the assay on LOX IMVI melanoma, -14.4% (active); with SK-MEL-28 melanoma, 7.07% (active).
`Nc1nc(SCc2ccccc2)c2ncn(C3CCCC3)c2n1`: the growth is -58.9% (active) in the assay with HCT-15 colon; 114% with HT29 colon; 126% with SNB-75 CNS; -25.9% (active) in the assay with U251 CNS; 83.2% in the assay with PC-3 prostate; 94% in the assay with SK-MEL-5 melanoma. Moreover, the growth is 81.4% in the assay with UACC-62 melanoma, 3.63% (active) with LOX IMVI melanoma and 141% in the assay with SK-MEL-28 melanoma.
For the compound `Cc1cc2cc3cc(C)c(N(C)C)cc3[n+](C)c2cc1N(C)C`, the growth with HCT-15 colon was 65.6%; in the assay on HT29 colon, 16.6%; with SNB-75 CNS, 35.4%; in the assay with U251 CNS, 12.3%; in the assay on PC-3 prostate, 4.2% (active); with SK-MEL-5 melanoma it was 42.1%. Besides, the values for the growth in the assay on UACC-62 melanoma, with LOX IMVI melanoma and with SK-MEL-28 melanoma were 56%, 25.9% and 39.6%, respectively.
As to `CCCCN(CCCC)Cc1c(C)[nH]c2cc(OC)ccc2c1=O`, the growth in the assay with HCT-15 colon was 107%; in the assay with HT29 colon, 93.9%; in the assay with SNB-75 CNS, 89.5%; with U251 CNS it was 98.5%; with PC-3 prostate it was 85.2%; in the assay on SK-MEL-5 melanoma it was 101%. Further, the growth was 101% with UACC-62 melanoma, 97.1% in the assay on LOX IMVI melanoma and 112% in the assay on SK-MEL-28 melanoma.
As for `Clc1nc(Cl)c2c3c(sc2n1)CCCC3`, the growth with HCT-15 colon was 26.7%; in the assay on HT29 colon it was 11.3%; in the assay on SNB-75 CNS it was 89%; with U251 CNS, 49.7%; in the assay with PC-3 prostate, 63.8%; in the assay on SK-MEL-5 melanoma it was 50.8%. Also, the growth in the assay with UACC-62 melanoma is 92.9%; in the assay with LOX IMVI melanoma it was 13.4%; with SK-MEL-28 melanoma, 55.1%.

These data come from PubChem BioAssay (NCI).
